In one assay the test system is T1, MEK2.
T1 construct: gene MAP2K2
As to conditions: concentration: 1 μM, replicates: in singlicate; n = 1.

The subject of another assay is T2, MEK3.
T2 construct: gene MAP2K3
To be noted: concentration: 1 μM, replicates: in singlicate; n = 1.

In the next assay the test system is T3, MEK4.
T3 construct: gene MAP2K4
To be noted: n = 1.

In a further assay the test system is T4, MEK5.
T4 construct: gene MAP2K5
To be noted: n = 1.

The subject of the next assay is T5, MEK6.
T5 construct: gene MAP2K6
As to conditions: concentration: 1 μM, replicates: in singlicate; n = 1.

Another assay relates to MELK. To be noted: n = 1.
For another assay, the system named is MERTK. As to conditions: n = 1.
The subject of another assay is MET. To be noted: concentration: 1 μM, replicates: in singlicate; n = 1.
A further assay concerns T6, MINK.
T6 construct: gene MINK1
As to conditions: concentration: 1 μM, replicates: in singlicate; n = 1.

For the next assay, the system named is MKK7. To be noted: concentration: 1 μM, replicates: in singlicate; n = 1.
Another assay concerns MKNK1. To be noted: concentration: 1 μM, replicates: in singlicate; n = 1.
A further assay deals with MKNK2. To be noted: n = 1.
The test system of the next assay is T7, MLCK.
T7 construct: gene MYLK3
As to conditions: n = 1.

The subject of another assay is T8, MLK1.
T8 construct: gene MAP3K9
As to conditions: concentration: 1 μM, replicates: in singlicate; n = 1.

For another assay, the system named is MLK2. As to conditions: concentration: 1 μM, replicates: in singlicate; n = 1.
Another assay has as its system MLK3. To be noted: n = 1.
For another assay, the system named is MRCKA. To be noted: n = 1.
The next assay concerns T9, MRCKB.
T9 construct: gene CDC42BPB
To be noted: n = 1.

Another assay concerns MST1R. To be noted: n = 1.
Another assay has as its system T10, MST1.
T10 construct: gene STK4
To be noted: n = 1.

Setting [1] is: concentration: 1 μM, replicates: in singlicate.
Where [2] appears, read: concentration: 1 μM,replicates: in singlicate, 1 µM.

Several values for one entry are separate records, joined by “and”; a condition that tells them apart may be missing. Equal values may be shown once. Read-outs that look alike come from different tables or passages of the source.
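Further: KINOMEscan kinase panel screen.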

For the compound `COc1cccc(-c2cc(-c3c[nH]nc3-c3ccccn3)ccn2)c1` [GW680338], the “%Inh” value was found to be 0% in the assay on MEK2; 67% in the assay with MEK3; 8% with MEK4 (setting [1]); 13% in the assay on MEK5 (setting [1]); 0% in the assay on MEK6; 19% in the assay on MELK (setting [1]). In addition, the “%Inh” value with MERTK (setting [1]) was 14%; in the assay with MET, 10%; in the assay on MINK, 65%; in the assay with MKK7 it was 10%; in the assay with MKNK1 it was 6%; in the assay on MKNK2 (setting [1]), 0%. In addition, the “%Inh” value came to 8% with MLCK (setting [1]); 0% in the assay with MLK1; 43% in the assay on MLK2; 9% in the assay on MLK3 (setting [1]); 16% in the assay on MRCKA (setting [1]); 0% with MRCKB (setting [1]). The “%Inh” value is recorded as 35% with MST1R (setting [1]) and 4% in the assay with MST1 (setting [1]).
For the compound `CC(C)(C)c1ccc(C(=O)Nc2cn3cc(Cl)ccc3n2)cc1`, the “%Inh” value is 24% in the assay with MEK2; 0% with MEK3; 33% with MEK4 (setting [1]); 38% with MEK5 (setting [1]); 0% with MEK6; 1% in the assay on MELK (setting [1]). The “%Inh” value was found to be 0% in the assay on MERTK (setting [1]); 0% with MET; 9% with MINK; 0% in the assay on MKK7; 0% with MKNK1; 0% in the assay on MKNK2 (setting [1]). Besides, the “%Inh” value is 54% in the assay with MLCK (setting [1]); 0% with MLK1; 8% in the assay on MLK2; 0% in the assay with MLK3 (setting [1]); 0% with MRCKA (setting [1]); 0% in the assay on MRCKB (setting [1]). Also, the “%Inh” value was 5% with MST1R (setting [1]) and 0% in the assay on MST1 (setting [1]).
As for `Cn1cncc1-c1ccc2ncnc(Nc3ccc(OCc4ccccc4)cc3)c2c1` [GW320571], the “%Inh” value in the assay on MEK2 is 0%; with MEK3 it was 0%; in the assay with MEK4 (setting [1]), 35%; with MEK5 (setting [1]) it was 93.7%; with MEK6 it was 0%; in the assay with MELK (setting [1]), 15%. The “%Inh” value with MERTK (setting [1]) stood at 2%; with MET, 11%; in the assay with MINK it was 0%; in the assay on MKK7 it was 15%; with MKNK1, 24%; with MKNK2 (setting [1]), 27%. In addition, the “%Inh” value in the assay with MLCK (setting [1]) was found to be 7%; in the assay on MLK1, 8%; in the assay with MLK2, 26%; with MLK3 (setting [1]) it was 20%; in the assay with MRCKA (setting [1]), 8%; in the assay on MRCKB (setting [1]), 17%. Besides, the “%Inh” value is on record as 29% in the assay on MST1R (setting [1]) and 14% in the assay on MST1 (setting [1]).
For the compound `O=C(Nc1ccccc1)Nc1cccc(Oc2ccc3nccn3n2)c1`, the “%Inh” value in the assay with MEK2 is listed as 0%; with MEK3 it was 0%; in the assay with MEK4 (setting [1]) it was 0%; with MEK5 (setting [1]), 37%; with MEK6, 0%; in the assay with MELK (setting [1]), 0%. Besides, the “%Inh” value in the assay on MERTK (setting [1]) is 4%; in the assay on MET, 0%; in the assay on MINK, 13%; in the assay on MKK7, 0%; with MKNK1, 10%; in the assay with MKNK2 (setting [1]), 0%. Moreover, the “%Inh” value with MLCK (setting [1]) was determined as 7%; in the assay on MLK1 it was 0%; with MLK2 it was 9%; with MLK3 (setting [1]) it was 0%; in the assay with MRCKA (setting [1]), 1%; in the assay with MRCKB (setting [1]), 4%. Also, the “%Inh” value with MST1R (setting [1]) and with MST1 (setting [1]) was 0% throughout.
For the compound `CCCc1ccc(S(=O)(=O)NC2CCN(c3ccnc(Nc4ccc(F)cc4)n3)C2)cc1` (centres unmarked) [GSK1379715], the “%Inh” value in the assay with MEK2 is 0%; with MEK3, 0%; in the assay with MEK4 (setting [1]), 28%; in the assay with MEK5 (setting [1]) it was 0%; with MEK6, 100%; in the assay on MELK (setting [1]), 0%. Moreover, the “%Inh” value in the assay on MERTK (setting [1]) is 0%; in the assay with MET, 0%; with MINK, 0%; in the assay on MKK7, 0%; in the assay with MKNK1, 0%; in the assay on MKNK2 (setting [1]), 8%. The “%Inh” value with MLCK (setting [1]) is 0%; in the assay with MLK1 it was 0%; in the assay on MLK2, 0%; with MLK3 (setting [1]) it was 0%; in the assay on MRCKA (setting [1]), 12%; in the assay on MRCKB (setting [1]), 0%. Besides, the “%Inh” value is 7% in the assay on MST1R (setting [1]) and 0% in the assay with MST1 (setting [1]).
Regarding `Cl.c1ccc(-c2n[nH]cc2-c2ccnc(-c3ccc(CN4CCOCC4)cc3)c2)nc1` [GW776245], the “%Inh” value is 49% in the assay on MEK2; 0% with MEK3; 27% in the assay on MEK4 (setting [1]); 5% with MEK5 (setting [1]); 0% with MEK6; 5% in the assay with MELK (setting [1]). Also, the “%Inh” value is on record as 8% with MERTK (setting [1]); 16% in the assay with MET; 8% in the assay with MINK; 0% in the assay on MKK7; 1% in the assay with MKNK1; 0% in the assay with MKNK2 (setting [1]). The “%Inh” value with MLCK (setting [1]) stood at 0%; in the assay with MLK1, 13%; with MLK2, 25%; in the assay with MLK3 (setting [1]), 10%; in the assay on MRCKA (setting [1]), 29%; in the assay with MRCKB (setting [1]), 0%. Besides, the “%Inh” value with MST1R (setting [1]) was determined as 0%; in the assay on MST1 (setting [1]), 21%.
On to `CC(C)(C)c1ccc(C(=O)Nc2cn3cc(-c4cccnc4)ccc3n2)cc1`, for which the “%Inh” value in the assay with MEK2 was found to be 36%; in the assay on MEK3, 13%; in the assay on MEK4 (setting [1]), 0%; with MEK5 (setting [1]), 95.4%; in the assay with MEK6, 32%; with MELK (setting [1]), 33%. The “%Inh” value in the assay with MERTK (setting [1]) came out at 26%; with MET it was 0%; in the assay on MINK it was 52%; in the assay with MKK7, 0%; in the assay with MKNK1, 0%; in the assay with MKNK2 (setting [1]), 26%. Also, the “%Inh” value with MLCK (setting [1]) came to 41%; with MLK1, 12%; with MLK2 it was 43%; in the assay on MLK3 (setting [1]), 0%; in the assay on MRCKA (setting [1]) it was 9%; in the assay on MRCKB (setting [1]), 0%. Further, the “%Inh” value is reported as 48% in the assay with MST1R (setting [1]) and 33% in the assay on MST1 (setting [1]).
As to `Cl.O=C(Nc1cccc(-c2nn3ncccc3c2-c2ccnc(Nc3cccnc3)n2)c1)c1c(F)cccc1F` [GSK312879], the “%Inh” value in the assay on MEK2 was 9%; with MEK3, 10%; in the assay on MEK4 (setting [1]) it was 40%; in the assay with MEK5 (setting [1]), 88%; with MEK6, 0%; in the assay with MELK (setting [1]), 3%. In addition, the “%Inh” value came out at 12% in the assay with MERTK (setting [1]); 0% with MET; 0% in the assay on MINK; 20% in the assay with MKK7; 0% in the assay on MKNK1; 30% in the assay on MKNK2 (setting [1]). For the same compound, the “%Inh” value is 0% with MLCK (setting [1]); 0% with MLK1; 31% in the assay on MLK2; 1% in the assay with MLK3 (setting [1]); 1% in the assay with MRCKA (setting [1]); 8% in the assay with MRCKB (setting [1]). The “%Inh” value amounted to 26% with MST1R (setting [1]) and 17% with MST1 (setting [1]).
Turning to `CSc1nn2c(=O)cc(N3CCOCC3)nc2n1Cc1cccc(C(F)(F)F)c1C` [GSK2363608], the “%Inh” value with MEK2 was 0%; with MEK3, 0%; in the assay with MEK4 (setting [2]) it was 17% and 30%; in the assay with MEK5 (setting [2]) it was 12% and 0%; in the assay with MEK6, 0%; with MELK (setting [2]), 6% and 0%. Besides, the “%Inh” value is 0% and 18% with MERTK (setting [2]); 0% in the assay on MET; 0% in the assay on MINK; 0% in the assay with MKK7; 0% in the assay on MKNK1; 11% and 6% in the assay on MKNK2 (setting [2]). Besides, the “%Inh” value was 0% and 11% in the assay with MLCK (setting [2]); 0% in the assay with MLK1; 0% with MLK2; 17% and 0% in the assay on MLK3 (setting [2]); 23% and 17% in the assay on MRCKA (setting [2]); 0% and 5% in the assay with MRCKB (setting [2]). In addition, the “%Inh” value was 35% and 48% in the assay on MST1R (setting [2]); 11% and 0% in the assay with MST1 (setting [2]).
On to `O=c1cc(N2CCOCC2)nc2n(Cc3cccc(Cl)c3Cl)ccn12` [GSK2286295], for which the “%Inh” value in the assay on MEK2 came to 0%; in the assay on MEK3, 0%; in the assay with MEK4 (setting [1]), 6%; with MEK5 (setting [1]), 13%; in the assay on MEK6, 0%; in the assay on MELK (setting [1]), 0%. In addition, the “%Inh” value is 29% in the assay on MERTK (setting [1]); 0% with MET; 6% in the assay on MINK; 0% with MKK7; 7% with MKNK1; 1% with MKNK2 (setting [1]). The “%Inh” value was determined as 16% in the assay on MLCK (setting [1]); 0% with MLK1; 0% in the assay on MLK2; 7% in the assay on MLK3 (setting [1]); 8% in the assay with MRCKA (setting [1]); 0% in the assay with MRCKB (setting [1]). Besides, the “%Inh” value in the assay on MST1R (setting [1]) is given as 25%; with MST1 (setting [1]), 0%.

Source of the values: PMC5540273 (PLoS ONE, 2017).
